In PubChem BioAssay AID540364 (The Scripps Research Institute Molecular Screening Center, 2011) one finds activation data, which are given here for 89 compounds.

In all, about 360,000 compounds went through this assay and about 2,000 (0.56%) were called active. The entries come from a sample that favours actives as a whole. Unmarked numbers belong to inactive results.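 The calls were made as follows: active = activation above the average of all compounds screened plus 3 SD, cutoff fixed separately per campaign (cut at about 7.5% in these data); inactive = the rest.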

This assay is described as follows: GAA850 frataxin promoter reporter upregulation – cell-based, luciferase luminescence, HEK293 lucGAA850, primary screen (AID 540364).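 Also: 0% = DMSO wells and 100% = 10 µM SAHA wells.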 The settings on record: HEK293 lucGAA850 FXN promoter luciferase reporter, 24 h; at 6 µM; hits give high values; percent of 10 µM SAHA response.
For the compound `CCN(CC)CCNS(=O)(=O)c1ccc(/C=C/C(=O)O)cc1`, the activation was 3.64%.
Take `CC1CCC2(CC1)NC(=O)N(Cc1nnc(-c3cccs3)o1)C2=O` (centres undefined): the activation was 1.39%.
With `CC(=O)c1ccc(NC(=O)CCc2nnc3ccc(NCc4ccco4)nn23)cc1` the figure was 3.69%.
The figure for `CCOc1ccc(Nc2oc(Cc3ccccc3)nc2C#N)cc1` is 7.76% (active).
The figure for `COCOCCn1cc(CN2CCS(=O)(=O)N(Cc3ccc(-c4ccccc4)cc3)C(CC(C)C)C2=O)nn1` (centres undefined) is -0.25%.
Regarding `Oc1ccccc1-c1cc(-c2ccc(Cl)cc2)n[nH]1`, the activation is 8.31% (active).
On to `Cc1ccc(C(=O)NNC(=O)c2cc3cc4ccccc4nc3s2)cc1`, for which the activation is -0.4%.
With `Cc1ccc(C2C(C#N)C(C#N)N3CCCN23)cc1` (centres undefined), the activation is 3.84%.
With `CN(Cc1ccccc1)C(=O)C1CCCN(c2ncnc3c2nc2n3CCCCC2)C1` (centres undefined) the figure was 1.56%; with `CCCCN(CC(=O)NC(C)(C)C)C(=O)C(=O)Nc1ccc2c(c1)OCCO2`, 0.41%; with `COc1cc(/C=N/Nc2nc3ccccc3s2)ccc1O`, 8.92% (active).
With `Cc1ccc(-n2c(C)cc(/C=C(\C#N)C(=O)NCC3CCCO3)c2C)cc1` (centres undefined) the figure was 8.72% (active); with `COCc1cc(C)nc(Nc2cc(C)ccc2C)c1C#N`, -0.89%; with `Cc1ccc(Sc2ccc(NC(=O)c3ccc(F)cc3)cc2C#N)cc1`, -1.85%.
The figure for `Fc1ccccc1/C=N/Nc1cc(N2CCCCC2)ncn1` is 8.75% (active).
With `COc1ccccc1-c1nnc(SCC(=O)N2CC(C)CC(C)C2)o1` (centres undefined), the activation is 3.31%.
With `O=C(CC1NCCNC1=O)Nc1cc(Cl)cc(Cl)c1` (centres undefined) the figure was 1.12%; with `CCn1c(CC(=O)Nc2ccccc2C)nnc1SCC(=O)NC1=NCCS1`, -0.89%; with `COc1ccc(/C=C/C(=O)Nc2ccc(C)cc2)cc1S(=O)(=O)N1CCOCC1`, -0.63%.
On to `CCCC1NC(=O)NC(C)=C1C(=O)OCC` (centres undefined), for which the activation was 0.3%.
With `CCCCc1ccc(S(=O)(=O)NC(=O)C2(C)CCN2C(=O)c2c(C)noc2C)cc1` (centres undefined) the figure was 1.5%; with `O=C(NCC1(N2CCCCC2)CCCCC1)c1ccc(NS(=O)(=O)c2ccc(F)cc2)cc1`, 2.54%.
With `c1c2c(cc3sc(N4CCCCC4)nc13)OCCO2` the figure was -6.92%; with `CCOc1ccc(N2C(=O)CC(N(CCc3ccc(OC)c(OC)c3)C(=S)Nc3ccccc3)C2=O)cc1` (centres undefined), 8.9% (active).
The figure for `O=C1[C@H]2[C@@H](c3ccc(Cl)cc3)N3C(=O)N(c4cccc(F)c4)C(=O)[C@@]3(Cc3ccccc3)[C@H]2C(=O)N1C1CCCCC1` is 8.92% (active).
`CN1C(=O)/C(=C\c2cc(Br)cs2)c2ccccc21`: the activation is 9.69% (active).
In the case of `O=C(/C=C/c1cc2c(cc1Br)OCO2)NCc1ccc(Cl)cc1`, the activation is 1.84%.
The figure for `CCCS(=O)(=O)N1CCC(C(=O)NCCCN(C)Cc2ccccc2)CC1` is -0.04%.
The figure for `COc1cc(S(=O)(=O)N2CCN=C2c2ccccc2)ccc1Cl` is 2.5%; for `COc1ccc(CN2[C@@H](CC(=O)O)c3cc(F)ccc3S2(=O)=O)cc1` it is 1.09%.
With `CN(C)[C@@H]1C(=O)C(C(N)=O)=C(O)[C@@]2(O)C(=O)C3=C(O)c4c(O)ccc(Cl)c4[C@@H](O)[C@H]3C[C@@H]12` the figure was 13.6% (active); with `Cc1ccc(N2C(=O)N3[C@@H]4c5ccccc5OC[C@@H]4[C@@H](c4ccccc4)[C@@]3(C)C2=O)cc1`, -0.85%; with `CC(=O)c1ccc(-c2cnc3c(NC=O)cc(-c4cccc(NS(C)(=O)=O)c4)cn23)cc1`, -2.27%.
Regarding `O=S(=O)(c1ccccc1)N1CCc2ccccc21`, the activation is 1.28%.
With `COc1cc2c(cc1CNC[C@H]1O[C@@H](n3cnc(C(N)=O)n3)[C@H](O)[C@@H]1O)OCO2` the figure was -0.43%; with `CN(CC(=O)NCc1cccnc1)S(=O)(=O)c1cc(Cl)ccc1Cl`, -2.15%; with `CN(c1ccccc1)c1nc(N)c([N+](=O)[O-])c(NCc2ccco2)n1`, 6.64%.
With `O=C(Nc1nnc(S(=O)(=O)N2CCOCC2)s1)c1cccc(Br)c1` the figure was 3.61%.
The figure for `O=C(CSc1cccc2cccnc12)N/N=C/c1cccnc1` is 15.3% (active); for `CC1CCc2sc3nc(N4CCN(CCO)CC4)n4ncnc4c3c2C1` (centres undefined) it is 7.88% (active).
In the case of `CC1(c2ccc(Cl)cc2Cl)NC(=O)N(CC(=O)Nc2cccnc2Cl)C1=O` (centres undefined), the activation was 0.61%.
With `CCOc1ccc(NC(=O)CN(C)C(=O)COc2cccc(CC)c2)cc1OCC` the figure was 0.68%; with `Cc1ccc(C(=O)N/C(=C/c2cccs2)C(=O)NCC2CCCO2)cc1` (centres undefined), 0.61%.
The figure for `CCCCCCCCCCCC(=O)O` is 9.07% (active); for `CCCc1c(C(=O)O)cnn1-c1ccc(Cl)cc1` it is -0.1%.
For the compound `COc1ccc(NS(=O)(=O)c2ccc3oc(SCC(N)=O)nc3c2)cc1`, the activation is -1.75%.
With `O=C(NC1CCCCC1)c1cc(C2CC2)on1` the figure was 2.15%; with `CC(C)(C)C(=O)c1cnc(Nc2ccccc2)s1`, 8.7% (active).
The figure for `CCOC(=O)c1ccc(N=C2SC(C(=O)NC)CC(=O)N2CCc2ccccc2)cc1` (centres undefined) is 0.94%.
The figure for `COc1ccc(/C=C2\CCCC3C2=NN(C(=O)c2scnc2C)C3c2ccc(OC)cc2)cc1` (centres undefined) is 1.94%; for `CCCNC(=O)c1cc(C2CCCCN2S(=O)(=O)c2ccc(C#N)cc2)on1` (centres undefined) it is 1.65%; for `CC(C)c1ccc(NS(=O)(=O)c2cn(C)c(=O)n(C)c2=O)cc1` it is 14.8% (active).
With `c1ccc(-c2c[nH]c(-c3ccccc3)c2)cc1`, the activation was 1.7%.
With `COc1ccc(C)cc1NC(=O)CSc1nc(SC)ns1` the figure was -0.57%.
For the compound `CC1(C(=O)N/N=C/c2cc3c(cc2Br)OCO3)CC1(Br)Br` (centres undefined), the activation is 8.27% (active).
`COc1ccc2c(c1)C(=C(C#N)C#N)C(=O)N2CCc1ccccc1`: the activation was 1.6%.
Take `CSc1ccc(CN2CCC2(C)C(=O)NCc2ccccc2Br)cc1` (centres undefined): the activation is 0.95%.
The figure for `CO[C@H]1[C@@H]2C=CO[C@@H](O[C@H]3O[C@@H](CO)[C@H](O)[C@@H](O)[C@@H]3O)[C@@H]2[C@@]2(CO)O[C@@H]12` is -1.13%; for `Cc1ccc(-c2cc(C(=O)N/N=C/C=C/c3ccccc3)n[nH]2)o1` it is 1.11%; for `O=S(=O)(c1ccc(F)cc1)N1CCN(C(=S)NC2CCCC2)CC1` it is 3.66%.
Turning to `Cc1nn(CC(=O)Nc2ccc3c(c2)nc(CN2CCCCC2)n3C)c(=O)c2ccccc12`, the activation was -1.92%.
The figure for `CCN(C[C@H]1N[C@@](Cc2ccccc2)(C(=O)OC)[C@H]2C(=O)N(Cc3ccccc3)C(=O)[C@@H]12)C(=O)c1ccc(C)cc1` is -1.78%.
The figure for `CC(=O)c1ccc(N2CCN(C(=O)C3CCN(S(=O)(=O)c4ccc5c(c4)CC(C)N5C(=O)C4CC4)CC3)CC2)cc1` (centres undefined) is 1.92%; for `COc1ccc(OC)c(S(=O)(=O)N(C)CC(=O)N2CCN(c3ccccc3)CC2)c1` it is -1.26%.
With `CCOc1ccc(CCNC(=O)C2CCN(c3ccc(N4CCOCC4)nn3)CC2)cc1OCC` the figure was 2.52%; with `CN(CCc1ccccn1)C(=O)CCC1CCCN(Cc2ccccc2OC(F)F)C1` (centres undefined), 0.65%.
As to `Cn1c(=NC(=O)c2ccc3c(c2)OCCO3)sc2cc(S(C)(=O)=O)ccc21`, the activation was -0.86%.
On to `Cc1ccc(Nc2nc(-c3ccc(O)cc3O)cs2)nc1`, for which the activation is 2.15%.
The figure for `CCOc1ccc(S(=O)(=O)N2CCN(C(=O)c3oc4ccccc4c3C)CC2)cc1` is 1.62%; for `CCOCCCNC(=O)c1cc2c(=O)n3ccccc3nc2s1` it is 3.92%.
With `O=C1CC(c2c(F)cccc2Cl)C(n2cncn2)C(O)=C1C1NCCc2ccccc21` (centres undefined) the figure was -1.97%; with `CCC(=O)NC(=Nc1nc2ccccc2s1)NC(=O)CC`, 8.95% (active); with `COc1cc(NC(=S)NCCSc2ccc(C)cc2)cc(OC)c1`, 0.45%.
Turning to `Cc1ccc2[nH]c(=O)c(COC(=O)c3ccccn3)cc2c1`, the activation was -0.35%.
The figure for `CC1CC2=C(CC1/C=N/NC(N)=S)C(C)(C)CCC2` (centres undefined) is -2.98%.
The figure for `COc1cc(C=NC2CCCCC2)ccc1O` is -0.66%.
In the case of `Nc1cccc(-c2cc(-c3ccccc3)nc(-c3cccc(N)c3)n2)c1`, the activation was 1.48%.
With `COc1ccc([C@@H]2[C@@H]3C(=O)N(C(C)(C)C)C(=O)[C@@H]3[C@]3(Cc4ccccc4)C(=O)N(c4cccc(Br)c4)C(=O)N23)cc1` the figure was 0.35%.
With `Cc1ccc(NC(=O)c2sc3nc(N)c(C#N)cc3c2N)cc1` the figure was 9.04% (active); with `CSCCC(NC(N)=O)C(=O)N(C)CC(=O)Nc1ccc(C)cc1` (centres undefined), 0.85%.
With `CCCNC(=O)CCc1c(C)nc2c(c(C)nn2-c2ccc(C)cc2)c1C` the figure was 0.2%.
Regarding `c1ccc2c(c1)OCC(c1nn3cnnc3s1)O2` (centres undefined), the activation is 3.93%.
With `CCOC(=O)c1c(C)oc2cc(Br)c(OCC(N)=O)cc12` the figure was -1.34%; with `O=C(CCC(=O)Nc1ccccc1)N/N=C/c1ccccc1F`, 0.15%; with `CCOc1cc(/C=N/Nc2cc(C)nc3ccc(C)cc23)ccc1O`, -0.68%.
The figure for `CCN1CCN(c2nc(Nc3cccc(F)c3)nc(N)c2[N+](=O)[O-])CC1` is 3.12%; for `Cc1ccc(C2Nc3cccc4cccc(c34)N2)cc1` it is 14.9% (active); for `COc1ccccc1N1CCN(C(=O)C(=O)N/N=C/c2ccccc2F)CC1` it is -1.01%.
The figure for `Cc1ccc(NC(=O)c2ccc(Oc3ncccn3)cc2)cc1` is 3.47%.
